# Test results as given in PubChem BioAssay (NCATS).
# Results filed as inconclusive are left out. Entries that show only a call come without a potency. Activity calls are given as the source filed them. Calls follow the shape of the dose curve; as a rule, active = well fitted curve in the direction sought with a large enough effect; inconclusive = small, poorly fitted or top-dose-only effect, or another doubt; inactive = no such curve, though single readings can be large; an effect the other way counts as inactive or inconclusive.
# Tests used:
# [1] = molecular target: Luciferin 4-monooxygenase (Photinus pyralis) (UniProt P08659); test: Biochemical firefly luciferase enzyme assay for NPC (AID 624030);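 also: purified P. pyralis luciferase at 10 nM with luciferin and ATP substrate; nearly all actives have a fitted effect of over 70% in size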
# Luciferin 4-monooxygenase (Photinus pyralis), sequence (P08659 whole entry, looked up): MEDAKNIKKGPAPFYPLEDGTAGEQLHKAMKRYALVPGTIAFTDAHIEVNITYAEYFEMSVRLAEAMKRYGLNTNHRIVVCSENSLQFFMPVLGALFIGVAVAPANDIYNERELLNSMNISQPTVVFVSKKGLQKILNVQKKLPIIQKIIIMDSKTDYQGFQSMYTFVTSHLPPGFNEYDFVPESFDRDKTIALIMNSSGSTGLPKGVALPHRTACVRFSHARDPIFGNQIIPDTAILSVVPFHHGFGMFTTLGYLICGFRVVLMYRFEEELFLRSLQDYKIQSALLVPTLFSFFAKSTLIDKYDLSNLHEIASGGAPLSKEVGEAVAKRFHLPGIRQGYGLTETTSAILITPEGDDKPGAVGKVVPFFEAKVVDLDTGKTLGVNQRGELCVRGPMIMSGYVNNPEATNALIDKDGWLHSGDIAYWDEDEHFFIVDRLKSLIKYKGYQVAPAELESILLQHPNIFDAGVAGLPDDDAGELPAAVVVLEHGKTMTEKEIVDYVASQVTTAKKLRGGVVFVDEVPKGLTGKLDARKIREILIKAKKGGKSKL
# Procedure, shortened: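 Direct inhibition of firefly luciferase enzyme (10 nM final, 50 mM Tris Acetate) assessed by luminescence within 5 minutes. Percent activity scaled between DMSO and PTC124 positive control, with concentration-effect curves classified by fit quality and response.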
# [2] = molecular target: Glutaminase kidney isoform, mitochondrial (Homo sapiens) (UniProt O94925); test: qHTS for Inhibitors of Glutaminase (GLS): LOPAC Validation (AID 624146);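 also: glutamate product detected by oxidase and peroxidase coupled Amplex red fluorescence gain; nearly all actives have a fitted effect of over 60% in size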
# Glutaminase kidney isoform, mitochondrial (Homo sapiens), sequence (O94925 whole entry, looked up, canonical isoform): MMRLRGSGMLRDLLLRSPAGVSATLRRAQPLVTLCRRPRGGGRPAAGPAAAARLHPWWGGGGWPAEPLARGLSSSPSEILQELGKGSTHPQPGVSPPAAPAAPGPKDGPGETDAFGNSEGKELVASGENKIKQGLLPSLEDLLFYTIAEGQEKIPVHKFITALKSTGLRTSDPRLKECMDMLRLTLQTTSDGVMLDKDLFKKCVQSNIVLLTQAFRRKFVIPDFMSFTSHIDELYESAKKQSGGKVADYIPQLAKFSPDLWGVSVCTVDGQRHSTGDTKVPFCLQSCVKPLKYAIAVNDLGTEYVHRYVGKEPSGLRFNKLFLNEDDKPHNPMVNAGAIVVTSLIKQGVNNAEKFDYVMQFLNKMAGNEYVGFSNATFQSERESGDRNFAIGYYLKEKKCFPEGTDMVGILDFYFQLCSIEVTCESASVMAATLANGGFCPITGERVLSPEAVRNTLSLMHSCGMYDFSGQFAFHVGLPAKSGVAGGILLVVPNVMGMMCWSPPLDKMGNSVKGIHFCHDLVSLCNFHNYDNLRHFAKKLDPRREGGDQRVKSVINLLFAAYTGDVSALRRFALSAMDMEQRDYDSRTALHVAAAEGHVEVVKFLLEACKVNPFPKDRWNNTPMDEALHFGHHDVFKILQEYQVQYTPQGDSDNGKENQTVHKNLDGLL
# Procedure, shortened: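 Read-out is an Amplex red fluorescence increase coupled through glutamate oxidase and HRP, measured before and after 30 min room-temperature incubation. hKGA is in 45 mM KH2PO4 (pH 8.2) with 0.02% Tween-20; glutamine added as 1mM solution.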
# [3] = qHTS of Trypanosoma Brucei Inhibitors: LOPAC Validation (AID 624147)
# Procedure, shortened: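 Screened from lowest to highest concentration, compounds were pinned into TbPYK/substrate mixtures, and ADP (130 uM final) was added. Plates sat at room temperature for 45 min prior to Kinase-Glo Plus detection by luminescence.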
# [4] = HTS Assay for Allosteric Antagonists of the Human D2 Dopamine Receptor: Hit Validation in HTRF (AID 624455);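 also: stable D1 dopamine receptor cell line scored for blocking the D1 response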
# Procedure, shortened: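 Validation of hits used D1 receptor stably expressed in cells with HTRF detection of response inhibition; origin screen measured calcium flux following EC80 dopamine in a force-coupled, inducible Hek293 Trex D2 cell line.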
# [5] = Cell Proliferation Assay against the TMD8 Cell Line (AID 651645); conditions: TMD8 DLBCL cell line proliferation/viability; at 46.1 µM (top of the series);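 also: cells exposed to compound for 48 h before reading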
# Procedure, shortened: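 TMD8 cells, 500/well in RPMI with 5% FBS, dosed immediately and grown 48 h at 37 C, 5% CO2. CellTiter-Glo luminescence normalised to DMSO 100% and 9.2 uM bortezomib (final) 0%.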
# [6] = Cell Proliferation Assay against the HBL1 Cell Line (AID 651646); conditions: HBL1 DLBCL cells; at 46.1 µM (top of the series);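 also: cells exposed to compound for 48 h before reading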
# Procedure, shortened: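 CellTiter-Glo luminescence after 48 h compound exposure at 37C gives percent activity, with DMSO as 100% and 9.2 uM bortezomib final as 0%. Cells: 500 log-phase HBL1 per well, RPMI plus 5% FBS.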
# [7] = Cell Proliferation Assay against the TMD8 Cell Line (Caspase readout at 16 hrs) (AID 651712); conditions: TMD8 lymphoma cells, caspase activation luminescence; also: potency is read from the fitted curve at half-maximal effect
# Procedure, shortened: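 Caspase-Glo luminescence measured apoptosis after a 16 h, 37 C compound exposure of TMD8 cells (500 cells/well, 5% FBS RPMI). DMSO set 0% and bortezomib at 9.2 uM final set 100% activity.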
# [8] = Cell Proliferation Assay against the TMD8 Cell Line (Caspase readout at 8 hrs) (AID 651713); conditions: TMD8 lymphoma cells, caspase activation luminescence; also: potency is read from the fitted curve at half-maximal effect
# Procedure, shortened: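 Luminescent caspase 3/7 assay; TMD8 cells, 8 h treatment at 37C, 5% CO2. Normalisation: DMSO 0%, 9.2 uM bortezomib 100%.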
smiles,measurement,setting,value
OC1(c2ccc(Cl)c(C(F)(F)F)c2)CCN(CCCC(c2ccc(F)cc2)c2ccc(F)cc2)CC1,Potency,[1],inactive
Cc1nc([N+](=O)[O-])cn1-c1ccc([N+](=O)[O-])cc1,Potency,[1],inactive
CCOc1ccc(NS(=O)(=O)c2ccc(N)cc2)nn1,Potency,[1],inactive
Clc1ccc2c(c1)N=C(N1CCNCC1)c1ccccc1N2,Potency,[2],inactive
same,outcome,[3],inactive
same,outcome,[4],inactive
CO[C@@]1(NC(=O)CSC[C@@H](N)C(=O)O)C(=O)N2C(C(=O)O)=C(CSc3nnnn3C)CS[C@@H]21,Potency,[1],inactive
O=C1CC2(CCCC2)CC(=O)N1CCNCC1COc2ccccc2O1 (centres undefined),Potency,[1],inactive
C[C@@H](C1=C(CCN(C)C)Cc2ccccc21)c1ccccn1,Potency,[1],inactive
Nc1c(NC/C=C\COc2cc(CN3CCCCC3)ccn2)c(=O)c1=O,Potency,[1],inactive
O=C(O)CNC(=O)CNC(=O)CNC(=O)CSC(=O)c1ccccc1,Potency,[1],inactive
Cc1ccc2c(Cl)cc(Cl)c(O)c2n1,Potency,[1],inactive
COC(=O)C1=CO[C@@H](O)[C@@H]2C(CO)=CC[C@H]12,Potency,[2],inactive
same,outcome,[3],inactive
same,outcome,[4],inactive
C[C@@H](O[C@H]1OCCN(Cc2n[nH]c(=O)[nH]2)[C@H]1c1ccc(F)cc1)c1cc(C(F)(F)F)cc(C(F)(F)F)c1,viability (% of control),[5],8.07%
same,"viability, percent of control",[6],8.93%
same,Potency,[7],11.8 µM (active)
same,Potency,[8],33.2 µM (active)
O=C(CCCCCCCCC#CI)Oc1ccccc1,Potency,[1],inactive
O=C(O)Cc1ccc(OCCNC[C@H](O)c2ccccc2)cc1,Potency,[1],inactive
O=C1[C@@H]2[C@H]3CC[C@H](C3)[C@@H]2C(=O)N1CCCCN1CCN(c2ncccn2)CC1,Potency,[1],inactive
O=[N+]([O-])c1nccn1CO[C@@H](CO)[C@H](O)CO,Potency,[1],inactive
C[C@H]1NCc2cc(-c3ccc4c(=O)c(C(=O)O)cn(C5CC5)c4c3OC(F)F)ccc21,Potency,[1],inactive
